Assay results as given in PubChem BioAssay (NCATS).
Records with an inconclusive call do not appear. The source made the active and inactive calls. Calls follow the shape of the dose curve; as a rule, active = well fitted inhibition curve with a large enough effect; inconclusive = small, poorly fitted or top-dose-only effect; inactive = flat fitted curve, though single readings scatter.

Columns and labels:
[1] = system: CRL-7250; test: Cytotoxic Profiling of Annotated Libraries Using Quantitative High-Throughput Screening (AID 1296008); conditions: Five cell lines viability, CellTiter-Glo ATP luminescence, 48-72 h; max response: hits give low values; as to max response: % is scaled to controls: 0 for no effect and ±100 for the full control effect
In short: (§1)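 Cells exposed to compounds for 48 or 72 hr at 37 degrees Celsius. Viability read as ATP-coupled luminescence with CellTiter-Glo after 10 min at room temperature.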

[2] = system: HaCat; test: as above; conditions: Five cell lines viability, CellTiter-Glo ATP luminescence, 48-72 h; max response: hits give low values
In short: as §1

[3] = system: KB-3-1; test: as above; conditions: Five cell lines viability, CellTiter-Glo ATP luminescence, 48-72 h; max response: hits give low values
In short: as §1

[4] = system: NIH3T3; test: as above; conditions: Five cell lines viability, CellTiter-Glo ATP luminescence, 48-72 h; max response: hits give low values
In short: as §1

[5] = system: HACAT; test: qHTS assay to identify novel small-molecules to repurpose for Merkel cell carcinoma treatment (AID 1296009); conditions: MCC and control cell lines, CellTiter-Glo viability, 72 h; at 44.8 µM (top of the series) unless noted
In short: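 Dose-response viability screen; 72 hr exposure at 37 degree celsius; CellTiter-Glo added, 10 min room temperature, luminescence read; RLUs scaled between no-cell and DMSO wells.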

Measured: max response
Also: nearly all actives have a fitted effect of over 60% in size.

CC(=O)OCC(=O)[C@@]12O[C@@H]1C[C@H]1[C@@H]3CC=C4C[C@@H](O)CC[C@]4(C)[C@H]3CC[C@@]12C
inactive: [1] 1.57% | [2] | [3] | [4] | [5]

CC(C)(Cc1nc(-c2ccc(O)cn2)no1)C(=O)NC1=C(C(=O)O)CCCC1
inactive: [1] -1.84% | [2] | [3] 2.15% | [4] -20.8% | [5]

O=C(NC[C@H]1CN(c2ccc(N3CCOCC3=O)cc2)C(=O)O1)c1ccc(Cl)s1
inactive: [1] 0.206% | [2] | [3] -11.5% | [4] -0.938% | [5]

COc1ccc(S(=O)(=O)Nc2cc(Cl)cc(Cl)c2OC)cc1N1CCNCC1
inactive: [1] -0.811% | [2] | [3] -5.04% | [4] -3.81% | [5]

NS(=O)(=O)c1ccc(NC(=O)Nc2ccc(F)cc2)cc1
inactive: [1] | [2] | [3] -12% | [4] 2.88% | [5]

O=C(NCc1ccc(OC(F)(F)F)cc1)C1c2c(F)cccc2C(=O)N1CCc1ccccn1 (stereo not given)
inactive: [1] -3.88% | [2] | [3] 4.96% | [4] -2.89% | [5]

Cc1nc2cc(C(=O)NCc3ccccn3)nn2c(C)c1Cc1cccc(Cl)c1
inactive: [1] | [2] | [3] -9.98% | [4] 3.03% | [5]

COc1ccc(-c2cnc3c(-c4cccc5ncccc45)cnn3c2)cc1
inactive: [1] | [2] | [3] -5.9% | [4] -19.7% | [5]

CC(C)(C)NC(=O)[C@H]1CC[C@H]2[C@@H]3CC[C@H]4NC(=O)CC[C@]4(C)[C@H]3CC[C@]12C
inactive: [1] -10.4% | [2] | [3] -6.73% | [4] -8.88% | [5]

C=C1CC2OC(=O)C(=C)C2C(O)/C=C(\C)CCC1O (stereo not given)
inactive: [1] -0.668% | [2] | [3] 5.02% | [4] -10.3% | [5]

O=c1[nH]c2ccccc2n1CCN1CCN(c2cccc(C(F)(F)F)c2)CC1
inactive: [1] | [2] | [3] -13.2% | [4] | [5]

CC(=O)c1ccc2c(c1)[C@H](NC(=O)c1ccc(F)c(Cl)c1)[C@H](O)C(C)(C)O2
inactive: [1] -9.32% | [2] | [3] 2.28% | [4] | [5]

COc1ccc2cc(-c3cc(-c4cc(Cl)cc(Cl)c4)nn3C(C)c3ccc(C(=O)NCCC(=O)O)cc3)ccc2c1 (stereo not given)
inactive: [1] 2.03% | [2] | [3] -23.8% | [4] | [5]

CCC/C=C/C=C/C1CC(O)C2(O)C(=O)OCC12 (stereo not given)
inactive: [1] | [2] | [3] 7.96% | [4] 4.66% | [5]

COc1cc(F)c(C(C)C)cc1-c1ccc(C(F)(F)F)cc1CN1C(=O)OC(c2cc(C(F)(F)F)cc(C(F)(F)F)c2)C1C (stereo not given)
inactive: [1] 3.77% | [2] | [3] | [4] | [5]

CC(=O)C=C=C1C(C)(C)CC(O)CC1(C)O[C@@H]1O[C@H](CO[C@H]2OC[C@](O)(CO)[C@H]2O)[C@@H](O)[C@H](O)[C@H]1O (stereo not given in full)
inactive: [1] -2.66% | [2] | [3] | [4] 1.53% | [5] inactive [at 17.4 µM]

CCCNCCc1ccc(NS(=O)(=O)c2ccc(OC(F)(F)F)cc2)cc1
inactive: [1] -2.99% | [2] | [3] -2.39% | [4] | [5]

O=S1(=O)CCN(Cc2cc(NCC3CCOCC3)c3[nH]c(-c4ccccc4)cc3c2)CC1
inactive: [1] -9.27% | [2] | [3] 4.46% | [4] -21.1% | [5]

O=C(NCCCn1ccnc1)c1cc(-c2ccco2)on1
inactive: [1] -18.4% | [2] | [3] -0.296% | [4] 2.29% | [5]

O=C1COC2(CCN(S(=O)(=O)c3ccc(-c4ccc5cccnc5c4)cc3)CC2)CN1C1CC1
inactive: [1] -2.24% | [2] | [3] 7.72% | [4] -10.8% | [5]

Cc1cc(C)c(S(=O)(=O)n2cc(C)cc2C)c(C)c1
inactive: [1] -3.09% | [2] | [3] 2.85% | [4] | [5]

CNC(C)C(=O)NC(C(=O)N1CCCC1C(=O)Nc1snnc1-c1ccccc1)C1CCCCC1 (stereo not given)
inactive: [1] 0.759% | [2] | [3] 3.39% | [4] | [5]
